# According to PubChem BioAssay (NCATS):
# Records with an inconclusive call do not appear. A number with no mark means an inactive call. Active and inactive are the calls of the source. The call rests on the fitted dose curve; in most records, active means well fitted cell-killing curve with a large enough effect; inconclusive means small, poorly fitted or top-dose-only effect; inactive means no such curve, though single readings can be large or run the other way.
# Assay: Quantitative High-Throughput drug screen in 47 multiple myeloma cell lines against the NCATS MIPE library collection: NCIH929_DSMZ cell viability assay (AID 1918978); further: nearly all actives have a fitted effect of over 35% in size
# Details: NCI-H929 myeloma viability, CellTiter-Glo ATP, 48 h; series mostly up to 45.8 µM; viability, % of control: at the top concentration
# Method in brief: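 Viability after 48 h drug exposure was measured as ATP-dependent luminescence. Cells, 500 per well, sat at 37 °C under 5% CO2; DMSO wells set 100%, media-only wells 0%.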
# Potency means the concentration at half of the fitted maximal effect.
SMILES,"viability, % of control",Potency
COc1ccc(-n2nc(C(N)=O)c3c2C(=O)N(c2ccc(N4CCCCC4=O)cc2)CC3)cc1,119%,–
CC(O)C1C(=O)N2C(C(=O)O)=C(SC3CNC(C(=O)N(C)C)C3)C(C)C12 (stereo not given),98.9%,–
CNc1nccc(-c2cccnc2Oc2cc(C(=O)Nc3cccc(C(F)(F)F)c3)ccc2C)n1,–,5.26 µM (active)
COc1cccc(-c2ccc(NC(=O)C3=C(C(=O)O)CCC3)c(F)c2)c1,–,20.9 µM (active)
CCCCN1CCC(CNC(=O)c2c3n(c4ccccc24)CCCO3)CC1,–,4.69 µM (active)
COC(=O)C[C@](O)(CCCC(C)(C)O)C(=O)O[C@@H]1C(OC)=C[C@]23CCCN2CCc2cc4c(cc2[C@H]13)OCO4,110%,–
CCNC(=O)Nc1ccc2ncc(Nc3ccc(C)cc3)nc2n1,–,7.43 µM (active)
CCCCCCCCCC(=O)N[C@@H](Cc1c[nH]c2ccccc12)C(=O)N[C@H](CC(N)=O)C(=O)N[C@@H](CC(=O)O)C(=O)N[C@@H]1C(=O)NCC(=O)N[C@@H](CCCN)C(=O)N[C@@H](CC(=O)O)C(=O)N[C@H](C)C(=O)N[C@@H](CC(=O)O)C(=O)NCC(=O)N[C@H](CO)C(=O)N[C@@H]([C@@H](C)CC(=O)O)C(=O)N[C@@H](CC(=O)c2ccccc2N)C(=O)O[C@@H]1C,103%,–
CC1(C)O[C@@H]2C[C@@H]3[C@H]4C[C@@H](F)C5=CC(=O)C=C[C@]5(C)[C@@]4(F)[C@@H](O)C[C@]3(C)[C@]2(C(=O)CO)O1,90.2%,–
CS(=O)(=O)c1ccc(-c2cnc(N)c(C(=O)Nc3ccccc3)n2)cc1,114%,–
